{
  "source": "PubChem BioAssay AID493169",
  "about": "(National Center for Advancing Translational Sciences (NCATS), 2011)",
  "note": "Results filed as inconclusive are left out. Entries that show only a call come without a potency. Activity calls are given as the source filed them. Calls follow the shape of the dose curve; as a rule, active = well fitted inhibition curve with a large enough effect; inconclusive = small, poorly fitted or top-dose-only effect; inactive = flat fitted curve, though single readings scatter. Potency is read from the fitted curve at half-maximal effect.",
  "data": [
    {"test": "CHOP2 Reporter Counterscreen Assay for Inhibitors of Ubiquitin-specific Protease USP2a;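 also: activated enterokinase alone at 50 pM in a cell-free format rather than USP2a or CHOP2; nearly all actives have a fitted effect of over 55% in size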", "conditions": "purified enterokinase, fluorogenic substrate, 485/531 nm; series mostly up to 38.3 µM", "how_it_was_run": "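Cell-free counterscreen with pre-activated enterokinase alone (50 pM final) in 20mM Tris-HCl pH 8.0, 2mM CaCl2, 2mM beta-mercaptoethanol, 0.05% CHAPS; compound preincubation 30 min RT, reporter substrate 25nM final, fluorescence read after 10 min (Ex 485/Em 531).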", "values": [
      {"smiles": "CCOc1ccccc1N1C(=O)CC(Nc2ccc(N3CCOCC3)cc2)C1=O", "note": "(stereo not given)", "Potency": "inactive"},
      {"smiles": "CN(C)CCOCCP(=O)(c1ccccc1)c1ccccc1", "Potency": "inactive"},
      {"smiles": "C[C@H](CO)N1C[C@H](C)[C@@H](CN(C)S(=O)(=O)c2ccc(Cl)cc2)Oc2ccc(NS(=O)(=O)c3ccccc3)cc2CC1=O", "Potency": "inactive"},
      {"smiles": "CCCNC(=O)CS(=O)Cc1nc(-c2ccccc2C)oc1C", "note": "(stereo not given)", "Potency": "inactive"},
      {"smiles": "Cc1cccc(N=C2NC(=O)/C(=C/C=C/c3ccco3)S2)c1", "Potency": "10 µM (active)"},
      {"smiles": "CCOc1ccccc1N(CC(=O)NC(C)(C)C)C(=O)c1ccc(CN2CCOCC2)o1", "Potency": "inactive"},
      {"smiles": "O=C(Nc1ccc(C2=NCCN2)cc1)c1ccc(C(=O)Nc2ccc(C3=NCCN3)cc2)c([N+](=O)[O-])c1", "Potency": "7.94 µM (active)"},
      {"smiles": "COc1cc(C(O)P(=O)(OC(C)C)c2ccc(N(C)C)cc2)cc(OC)c1OC", "note": "(stereo not given)", "Potency": "inactive"},
      {"smiles": "Cc1cccc(-c2nnc3n2N=C(c2ccc(Br)cc2)CS3)c1", "Potency": "inactive"},
      {"smiles": "O=C(CN1CCC(O)CC1)N1c2ccccc2C=Cc2ccccc21", "Potency": "inactive"},
      {"smiles": "Cc1ccc2nc(NCCCNC(=O)c3cnccn3)c(C#N)cc2c1", "Potency": "inactive"},
      {"smiles": "C[C@H](CO)N1C[C@H](C)[C@@H](CN(C)S(=O)(=O)c2cccs2)Oc2c(NC(=O)Nc3ccc4c(c3)OCO4)cccc2C1=O", "Potency": "inactive"},
      {"smiles": "CN1CCN(S(=O)(=O)c2ccc(N3CCN(S(=O)(=O)/C=C/c4ccccc4)CC3)nc2)CC1", "Potency": "inactive"},
      {"smiles": "O=C(Cc1ccc(S(=O)(=O)N2CCOCC2)s1)Nc1nc2c(s1)CCCC2", "Potency": "10 µM (active)"},
      {"smiles": "Nc1cc(=O)[nH]c(SCc2cccc(Cl)c2)n1", "Potency": "inactive"}
    ]}
  ]
}
